# Assay outcomes deposited in PubChem BioAssay by National Center for Advancing Translational Sciences (NCATS).
# In the library only some 4.7% were active in any assay of this set; here they are far more common.
# D1 antagonist: antagonists of human D1 dopamine receptor; HEK293 TREx D1 cells, calcium flux, dopamine EC80; stronger effect = lower value; AID 504652; P21728; activity change, negative = inhibition, % at 10 µM; 3.2% of 360,000 active; in the data active = activity change below about -30%; note: % is set by controls: 0 for no effect and ±100 for the full control effect
#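 Using tetracycline-induced force-coupled D1 Hek293 cells and a calcium dye, signals were followed for 180 s after compound, then for 180 s after EC80 dopamine, to detect inhibitors.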
# D1 ag: agonists of human D1 dopamine receptor; HEK293 T-REx D1 cells, calcium flux, agonist mode; 1% of 360,000 active; activation, % at 2 µM; note: 0% is about no effect
#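 Tetracycline-induced HEK293 TREx D1 cells, force-coupled to calcium signalling, were dye-loaded with a no-wash calcium kit. Compound was pin-added after a 10 s baseline. Fluorescence was read kinetically at 1 cycle/s for 180 s, with calcium rises flagged as agonism.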
# TRHR ag: activates the human TRH receptor. AID 493084. activation, % at 2 µM. 0.18% of 360,000 active. TRHR cells, calcium flux fluo-8, FDSS agonist mode; note: 0% is about no effect
# Target sequence (P34981 whole entry, looked up): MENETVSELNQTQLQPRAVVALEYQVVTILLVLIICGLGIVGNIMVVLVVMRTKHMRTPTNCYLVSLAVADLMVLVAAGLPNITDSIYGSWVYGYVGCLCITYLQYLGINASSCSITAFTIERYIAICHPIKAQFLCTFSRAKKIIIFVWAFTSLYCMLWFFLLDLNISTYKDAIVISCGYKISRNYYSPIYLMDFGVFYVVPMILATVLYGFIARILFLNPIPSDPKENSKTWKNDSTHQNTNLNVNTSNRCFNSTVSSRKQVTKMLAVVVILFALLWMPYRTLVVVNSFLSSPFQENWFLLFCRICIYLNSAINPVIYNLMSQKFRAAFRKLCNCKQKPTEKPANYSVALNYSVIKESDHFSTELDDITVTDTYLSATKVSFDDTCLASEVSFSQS
#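 In this calcium-flux screen, cells bearing human TRHR are dye-loaded with fluo-8, baselined for 10 cycles, then exposed to library compounds; positive kinetic calcium responses during the agonist phase mark hits, with TRH as control.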
# TRHR PAM: TRH receptor (human) allosteric enhancement; P34981; TRHR cells, fluo-8 calcium fluorescence, EC20 TRH enhancement; enhancement, % at 2 µM; 0.66% of 360,000 active; AID 493056; in the data active = enhancement above about 30%; note: 0% is about no effect
#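 TRHR-expressing cells loaded with fluo-8 calcium dye were read kinetically (ex 480/em 530) during compound addition, then stimulated with an EC20 of TRH (10 nM final). Enhancement of the Gq-mediated intracellular calcium response was scored.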
# D1 potentiator: human D1 dopamine receptor positive modulation; 0.036% of 360,000 active; potentiation, % at 10 µM; HEK293 TREx D1 cells, calcium flux, dopamine EC20 potentiation; in the data active = potentiation above about 30%; note: 0% is about no effect
# * hit, by the source's call; . = no result given. Cut-off read from the data, not from the text of the source, unless noted: active = activation above about 30%; inactive = the rest.
SMILES,D1 antagonist,D1 ag,TRHR ag,TRHR PAM,D1 potentiator
CC1=C(C(=O)Nc2cccc(C(F)(F)F)c2)C2(CCCCCC2)OC1=O,-27.4,32.2*,-1.2,6.2,-4.2
O=C(CCC1CCCN(C(=O)c2cc(C3CC3)[nH]n2)C1)N1CCN(c2ccccn2)CC1 (stereo unspecified),-31.6*,2.9,-1.7,-0.9,0.1
O=C(Cc1cccc(NC(=O)C2CCN(C(=O)C3CCCCC3)CC2)c1)Nc1cccc(C(=O)N2CCCC2)c1,-3.0,-0.1,-0.3,4.2,-0.4
Cc1nc2nc(C)c(CCC(=O)NC(C)c3ccc4c(c3)OCCO4)c(C)n2n1 (stereo unspecified),-47.6*,5.6,-0.1,-4.6,-7.9
CN1CCN(/N=C/c2nc(-c3ccc(Cl)cc3)n3ccccc23)CC1,-61.4*,12.4,-0.2,4.8,-6.7
CCOc1cc(S(=O)(=O)NCCc2c(C)[nH]c3ccc(C)cc23)ccc1F,4.4,4.3,1.1,6.2,0.1
CCc1ccc(N(CC(=O)NC2CCCC2)C(=O)CCC(=O)Nc2ccccn2)cc1,-1.1,-0.2,0.6,31.4*,-0.1
CN(C)c1ccc(/C=C(\C#N)C(=O)NCc2ccco2)cc1,-3.5,35.1*,-2.6,8.4,-7.7
COc1ccc(-n2c(Cc3cccn3C)nnc2SCC(=O)Nc2cccc(OC)c2)cc1,7.1,0.3,-0.1,-0.4,3.1
Cc1cc(C2=NNC(=Nc3ccccc3)SC2)c(C)n1C,-31.8*,0.7,-0.3,-0.2,-3.6
Cc1ccc(C(CC(=O)Nc2ccc(F)c(Cl)c2)N2Cc3ccccc3C2=O)cc1 (stereo unspecified),-2.3,-1.4,0.3,-0.8,-2.4
COc1ccc(S(=O)(=O)c2c(Nc3ccc(C)cc3)sc(C(=O)c3ccc4c(c3)OCO4)c2N)cc1,-37.8*,77.8*,5.7,0.8,5.2
Nc1nc(COC(=O)CCC(=O)c2ccccc2)nc(Nc2ccccc2)n1,-32.0*,3.2,-0.3,0.4,-10.7
N#CNC(N)=Nc1cccc(Cl)c1,11.3,1.8,0.4,2.5,-10.3
O=C1NC2(CCCCC2)C(=O)N1CC(=O)N(Cc1ccccc1)c1ccccc1,-12.4,0.7,-1.2,-2.9,-16.1
O=C(Cn1ncn2c(cc3sccc32)c1=O)NC1CCCC1,-8.9,1.2,0.4,6.6,-1.3
CN1CCC/C1=C/C=C1\SC(=S)NC1=O,9.9,80.9*,47.7*,10.3,-0.9
CC1(c2cccc(Br)c2)NC(=O)N(CC(=O)Nc2ccc(F)cc2)C1=O (stereo unspecified),-30.7*,6.5,-0.1,22.8,-5.5
CCC(C)NC(=O)CN1C(=O)c2cccnc2Oc2ccc(C)cc21 (stereo unspecified),-6.9,0.8,0.3,16.4,-7.9
Cc1sc(NC(=O)c2sc3nc4c(C)cccc4cc3c2N)c(C#N)c1C,22.9,55.1*,0.0,1.7,0.1
Cc1ccc(S(=O)(=O)Nc2cc(=O)[nH]c(SCc3ccccc3Cl)n2)cc1,-31.5*,12.4,0.7,-2.4,-7.8
COc1ccc(CNCc2ccco2)cc1OCc1ccccc1,-3.5,44.1*,0.0,25.8,-4.5
O=C(Cc1cccs1)NC1CC(=O)N(c2cccc(F)c2)C1 (stereo unspecified),.,-3.3,0.0,-2.1,-1.6
Cc1ccccc1N1CCN(C2CCCN(C(=O)c3cc(CC(C)C)nn3C)C2)CC1 (stereo unspecified),-31.8*,2.6,-0.8,-13.7,-6.1
CC(=O)c1cc2c(O)c(O)ccc2o1,11.9,4.5,0.1,-9.7,-0.2
SMILES,D1 antagonist,D1 ag,TRHR ag,TRHR PAM,D1 potentiator
O=C(CCCN1C(=O)/C(=C/c2ccccc2)SC1=S)NCCCn1ccnc1,-30.3*,13.9,0.7,-6.7,3.8
Cc1nn(Cc2ccccc2)c2sc(C(=O)NCc3cccnc3)cc12,-47.4*,1.9,0.2,2.2,-9.5
Cc1ccc(C2Nc3ccccc3-n3c(-c4ccccc4)c4c(=O)n(C)c(=O)n(C)c4c32)o1 (stereo unspecified),-7.6,2.7,1.0,4.8,-1.1
O=C(Cc1ccc(Cl)cc1Cl)Nc1ccc(OC(F)F)c(Cl)c1,-24.4,14.0,2.4,11.7,-1.4
Cc1ccc(Cc2c(C)nc3c(-c4ccccc4)c(C)[nH]n3c2=O)cc1,19.7,0.1,-3.8,2.3,-0.9
O=C(NC1CCCCC1)c1ccc(CSc2nc3ccncc3n2Cc2ccccc2)cc1,-4.9,1.6,-0.7,-3.6,-3.3
O=Nc1[nH]c(=O)c(/C=C(\O)c2ccccc2)nc1NO,5.5,5.2,0.5,3.1,-7.8
CCOC(=O)c1cccc(NC(=O)CC2C(=O)N(c3ccc(Cl)cc3)C(=O)N2C2CCCC2)c1 (stereo unspecified),-2.6,12.6,-0.7,-5.7,-2.0
Cc1cccc(N2CCN(CC(O)COc3ccccc3Cl)CC2)c1 (stereo unspecified),-33.2*,15.4,0.4,2.2,-9.2
c1ccc(CN2CCC(Nc3ncnc4sccc34)CC2)cc1,-25.6,11.0,1.0,-2.7,-5.2
CN(c1ccccc1)S(=O)(=O)c1cccc(NC(=O)CSc2n[nH]c(N)n2)c1,-44.6*,1.6,-0.9,1.0,-19.1
COc1ccccc1C(=O)Nc1ccc(OCc2cc(=O)n3cccc(C)c3n2)cc1,5.9,1.6,-0.2,2.9,3.3
O=C(COc1ccccc1)N1CCN(c2ccccc2)CC1,-34.6*,3.5,-0.6,-2.2,-2.7
Cc1nc(Nc2ccc(Cl)c(Cl)c2)sc1C(=O)Nc1ccccc1,-51.6*,6.3,0.4,3.3,-8.0
CCOC(=O)CCNC(=O)N1CCCC(N2CCN(c3ccc(OC)cc3)CC2)C1 (stereo unspecified),2.0,2.6,0.6,5.8,4.2
O=C1C=C(c2ccc3c(c2)oc2ccccc23)C[C@@H](c2ccc3c(c2)OCO3)C1,-32.9*,-0.2,-0.3,21.2,0.1
Cc1ccc(-n2ncc(C(=O)NCCN3CCC(Cc4ccccc4)CC3)c2C2CCN(C(=O)OC(C)(C)C)CC2)cc1,-9.6,56.2*,-0.8,18.1,0.7
O=C(c1cc2c(=O)oc3ccccc3c2s1)N1CCN(c2cccc(Cl)c2)CC1,4.7,0.4,0.2,12.4,-1.3
Cc1ccc2c(c1C)OC(=O)CC2c1ccccc1 (stereo unspecified),-8.4,8.5,-0.3,25.0,-2.5
O=C(Cc1ccccc1[N+](=O)[O-])NCCCc1ccccc1,3.7,0.0,-0.3,-1.8,-2.9
